Test results: paper PMC5540273 (PLoS ONE, 2017)

Experiments:
Conditions in all cases: concentration: 1 μM, replicates: in singlicate; n = 1
ERK8 = test system: T1, ERK8
T1 construct: gene MAPK15

ERN1 = test system: ERN1
FAK = test system: T2, FAK
T2 construct: gene PTK2

FER = test system: FER
FES = test system: FES
FGFR1 = test system: FGFR1
FGFR2 = test system: FGFR2
FGFR3 = test system: FGFR3
FGFR4 = test system: FGFR4
FGR = test system: FGR
FLT1 = test system: FLT1
FLT3-autoinhibited = test system: FLT3-autoinhibited
FLT3 = test system: FLT3
FLT4 = test system: FLT4
FRK = test system: FRK
FYN = test system: FYN
GAK = test system: GAK
GCN2(Kin.Dom.2,S808G) = test system: T3, GCN2(Kin.Dom.2,S808G)
T3 construct: gene EIF2AK4

GRK1 = test system: GRK1
GRK2 = test system: T4, GRK2
T4 construct: gene ADRBK1
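Note: KINOMEscan kinase panel screen.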

Structure (SMILES) | %Inh (ERK8) | %Inh (ERN1) | %Inh (FAK) | %Inh (FER) | %Inh (FES) | %Inh (FGFR1) | %Inh (FGFR2) | %Inh (FGFR3) | %Inh (FGFR4) | %Inh (FGR) | %Inh (FLT1) | %Inh (FLT3-autoinhibited) | %Inh (FLT3) | %Inh (FLT4) | %Inh (FRK) | %Inh (FYN) | %Inh (GAK) | %Inh (GCN2(Kin.Dom.2,S808G)) | %Inh (GRK1) | %Inh (GRK2)
COc1ccc(Nc2nccc(-c3ccc(NC(=O)c4cc5cc(F)ccc5[nH]4)cc3)n2)cc1 [GSK1229496] | 0% | 0% | 0% | 16% | 15% | 0% | 19% | 9% | 0% | 10% | 4% | 0% | 0% | 9% | 0% | 0% | 0% | 0% | 3% | 9%
Cc1ccc(NC(=O)c2ccc(Cl)cc2)cc1-c1ccc(C(=O)Nc2ccncc2)cc1 [GSK1398467] | 0% | 0% | 0% | 24% | 0% | 0% | 0% | 7% | 18% | 40% | 37% | 0% | 0% | 2% | 30% | 0% | 1% | 0% | 0% | 0%
Cc1ccc(NC(=O)Nc2ccc(Cl)c(C(F)(F)F)c2)cc1-c1ccc(C(=O)Nc2ccncc2)cc1 [GSK1398470] | 0% | 25% | 0% | 22% | 15% | 0% | 12% | 23% | 11% | 19% | 23% | 0% | 27% | 0% | 42% | 44% | 14% | 15% | 0% | 0%
O=c1cc(N2CCOCC2)nc2n(Cc3ccccc3F)ccn12 [GSK2297428] | 0% | 7% | 0% | 36% | 0% | 0% | 12% | 10% | 0% | 4% | 24% | 0% | 0% | 2% | 20% | 0% | 0% | 0% | 0% | 0%
COC(=O)c1cccc(NC(=O)NC2CCN(c3ccnc(Nc4ccc(OC)cc4)n3)C2)c1 (stereo not drawn) [GSK1379746] | 0% | 5% | 0% | 13% | 0% | 0% | 0% | 0% | 4% | 11% | 26% | 0% | 0% | 4% | 11% | 8% | 0% | 0% | 0% | 0%
COc1cccc(C2=C(Nc3cc(Cl)c(O)c(Cl)c3)C(=O)NC2=O)c1 [SB-390767] | 37% | 17% | 0% | 0% | 0% | 0% | 53% | 41% | 29% | 22% | 20% | 0% | 0% | 10% | 20% | 30% | 100% | 0% | 3% | 0%
COc1ccc(CSc2nnc(-c3ccc4c(c3)CCO4)o2)cc1 | 0% | 0% | 0% | 0% | 12% | 0% | 0% | 0% | 0% | 14% | 0% | 0% | 0% | 0% | 0% | 0% | 0% | 33% | 0% | 0%
COc1ccc(CSc2nnc(-c3ccc4ncsc4c3)o2)cc1C(F)(F)F | 57% | 0% | 0% | 0% | 14% | 5% | 0% | 0% | 0% | 27% | 0% | 0% | 0% | 10% | 0% | 0% | 0% | 0% | 0% | 0%
O=C(Nc1n[nH]c2nc(-c3ccco3)c(Br)cc12)C1CCN(Cc2ccccc2)C1.O=C(O)[C@H](O)[C@@H](O)C(=O)O (stereo not drawn) [SB-742034] | 2% | 19% | 4% | 0% | 0% | 23% | 0% | 0% | 10% | 6% | 0% | 10% | 7% | 6% | 0% | 0% | 8% | 0% | 42% | 0%
Cc1ccc(NC(=O)Nc2ccccc2F)cc1-c1ccc(C(=O)Nc2ccncc2)cc1 [GSK1398477] | 0% | 13% | 0% | 16% | 11% | 19% | 14% | 23% | 21% | 26% | 45% | 0% | 13% | 34% | 72% | 40% | 24% | 28% | 0% | 0%
CNCc1ccc2nc(NC(=O)c3ccc(C(C)(C)C)cc3)cn2c1 | 2% | 9% | 3% | 1% | 1% | 0% | 0% | 6% | 0% | 0% | 27% | 19% | 66% | 29% | 1% | 6% | 5% | 0% | 13% | 39%
CCn1c(-c2c(N)noc2C)nc2cnccc21 [SB-737856] | 41% | 15% | 0% | 3% | 42% | 0% | 28% | 37% | 11% | 61% | 20% | 0% | 0% | 0% | 11% | 3% | 21% | 7% | 0% | 0%
COc1nccc(-c2c(-c3ccc(F)cc3)ncn2CCCN2CCOCC2)n1 [SB-282852] | 4% | 16% | 0% | 0% | 0% | 46% | 0% | 0% | 0% | 1% | 10% | 4% | 0% | 0% | 0% | 0% | 0% | 1% | 29% | 2%
Cc1c(Cn2c3ccccc3n3c(=O)cc(N4CCOCC4)nc23)cccc1C(F)(F)F [GSK2306394] | 26% | 10% | 0% | 6% | 0% | 4% | 2% | 0% | 0% | 0% | 27% | 17% | 11% | 18% | 0% | 20% | 18% | 5% | 0% | 0%
O=C(Nc1n[nH]c2nc(-c3cccs3)c(Br)cc12)C1CCCC1 [SB-743341] | 61% | 43% | 1% | 20% | 18% | 28% | 0% | 2% | 3% | 23% | 10% | 34% | 39% | 0% | 5% | 6% | 0% | 0% | 26% | 0%
COc1cc2ncnc(Nc3cccc(Br)c3)c2cc1OC.Cl [GI230329] | 0% | 2% | 0% | 31% | 0% | 0% | 22% | 11% | 0% | 26% | 21% | 0% | 0% | 0% | 15% | 16% | 87% | 0% | 0% | 36%
COC(=O)c1cccc(NC(=O)NC2CCN(c3ccnc(Nc4ccc(F)cc4)n3)C2)c1 (stereo not drawn) [GSK1379725] | 0% | 0% | 0% | 0% | 0% | 0% | 4% | 4% | 9% | 12% | 24% | 0% | 0% | 0% | 13% | 15% | 0% | 0% | 5% | 0%
Cl.Cl.Cl.N#Cc1ccc(CCNc2nccc(-c3cccc(CN4CCNCC4)c3)n2)cc1 [GSK2137462] | 28% | 25% | 56% | 4% | 6% | 0% | 10% | 17% | 22% | 23% | 17% | 0% | 38% | 2% | 4% | 38% | 26% | 11% | 0% | 0%
O=C1NC(=O)C(c2ccc(Cl)cc2)=C1Nc1ccc(O)cc1 [SB-340867] | 29% | 0% | 0% | 4% | 0% | 0% | 0% | 0% | 0% | 12% | 0% | 0% | 6% | 0% | 0% | 0% | 0% | 0% | 0% | 0%
FC(F)(F)c1ccccc1-c1cc(-c2c[nH]nc2-c2ccccn2)ccn1 [GW679396] | 0% | 10% | 0% | 15% | 0% | 4% | 0% | 0% | 0% | 12% | 18% | 0% | 0% | 0% | 17% | 0% | 27% | 0% | 0% | 0%
CC(=O)c1c(C)c2cnc(Nc3ccc(N4CCNCC4)cn3)nc2n(C2CCCC2)c1=O | 17% | 0% | 0% | 4% | 0% | 2% | 0% | 0% | 0% | 20% | 0% | 0% | 0% | 0% | 7% | 0% | 0% | 0% | 10% | 0%
